# ± gives the standard deviation.
# Tested on: MILI (PIWIL2) piRISC loaded with piRNA #1 (26 nt)
# Assay: pre-steady-state target cleavage rate (min^-1); guide: piRNA #1 5'p-UGAGGUAGUAGGUUGUAUAGUAUCCA; MIWI and MILI are mouse PIWI proteins and EfPiwi is from a freshwater sponge; tags in brackets are library labels; higher = faster piRNA-guided slicing of the target
# Settings: auxiliary factor: 500 nM mouse GTSF1
# Procedure, shortened: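 Reactions were run for 0–8 or 0–960 min at 33 °C in HEPES–potassium acetate buffer, combining 1 nM active affinity-purified piRISC with one synthetic guide, […] transcribed, DNA-blocked target RNA library and, in some cases, 500 nM GTSF1 partner protein. Sequencing of uncleaved targets followed, with normalisation to depth and to weakly complementary targets. Three trials were pooled, k3 was capped at 0.0001 min^-1, and the pre-steady-state cleavage rate was taken from a burst-and-steady-state fit.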
# 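Note: 1 nM active piRISC with 0.1 nM target library at 33 °C single turnover.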
row,Sequence,pre-steady-state target cleavage rate
1,GGAGACCUAUGAAUACAAGCUACAACCUCA,0.018 ± 0.0032
2,GGAGACCUAUGAAUACAACGUACUACCUGA,0.00311 ± 0.0023
3,GGAGACCUAUGUAUACAACCUACUACGUGA,0.0238 ± 0.0053
4,GGAGACCUAUCUAUACAACCUACUACGUGA,0.0608 ± 0.013
5,GGAGACCUAUGAUAUGUGCCUACUACCUCA,< 0.0001
6,GGAGACCUAUGUAUACAUCCUACUUCCUCA,0.0795 ± 0.013
7,GGAGACCUAUGAAUGCAACCUACUACCUCA,0.00733 ± 0.0031
8,GGAGACCUAUGAUUAGCAACCUACUACCUCA,0.00597 ± 0.0035
9,GGAGACCUAUCUAUACUACCUACUUCCUCA,0.0634 ± 0.01
10,GGAGACCUAUGAUUUACAACCUACUACCUCA,0.00564 ± 0.003
11,GGAGACCUAACUUUACAUCCUACUACCUCA,0.143 ± 0.025
12,GGAGAGGAUUCUAUACUACCUACUACCUCA,0.161 ± 0.0097
13,GGAGAGGAUUCUAUACAACCUACUACCACA,0.113 ± 0.011
14,GGAGUGGAUACUAUAGUACCUACUACCUCA,0.161 ± 0.012
15,GGAGACCUAUGUAUACAACCUACUAACCUCA,0.0935 ± 0.013
16,GGAGACCUAUCUAUACUUCCUACUACCUCA,0.054 ± 0.013
17,GGAGACCUUACUAUACAACCUACUAACUCA,0.0948 ± 0.017
18,GGAGACCUAUGAUAUCAACCUACACCUCA,< 0.0001
19,GGAGACCUAUGUAUACAACCUACUAACUCA,0.0355 ± 0.0081
20,GGAGACCAUUCUAUUCAACCUACUACCUCA,0.102 ± 0.012
21,GGAGACCUAUCUAUAUCAACCUACUACCUCA,0.00847 ± 0.0035
22,GGAGACCUAACAAUACAAGCUACUACCUCA,0.22 ± 0.029

row,Sequence,pre-steady-state target cleavage rate
1,GGAGACCUAUGUAUACAACCUACUACUCA,0.063 ± 0.013
2,GGAGACCUAACAAUACAACCUACUAGCUCA,0.0462 ± 0.017
3,GGAGACCUAACUUUUCAACCUACUACCUCA,0.0456 ± 0.014
4,GGAGACCUAUGUAUAGAACCUACUACCACA,0.0238 ± 0.0059
5,GGAGACCUAUCUUUACAACCAACUACCUCA,0.0039 ± 0.0033
6,GGAGACCUUACUAUACAUCCUACUAGCUCA,0.2 ± 0.024
7,GGAGACCUAUGAUUACAACCUACUACCUGCA,0.00769 ± 0.0026
8,GGAGACCUUACUAUACAUGGUACUACCUCA,0.00395 ± 0.0029
9,GGAGACCUAACUAUUCAACCUACUACCACA,0.118 ± 0.022
10,GGAGACCUAUGAAUACAACCUUCUACCUCA,0.00275 ± 0.0024
11,GGAGACCUAACUAUACUACGUACUACCUCA,0.0154 ± 0.0042
12,GGAGACCAUAGUAUAGAACCUACUACCUCA,0.105 ± 0.011
13,GGAGACCAUUCUAUAGAACCUACUACCUCA,0.116 ± 0.015
14,GGAGACCUAUCAAUACUACCUACUACCUCA,0.0216 ± 0.0056
15,GGAGACCUUACUAUACAUCCAACUACCUCA,0.0082 ± 0.003
16,GGAGUGGAUACUAUACAACCAACUAGCUCA,0.00229 ± 0.0021
17,GGAGUGGAUACUUAUCAACCUACUACCUCA,0.149 ± 0.011
18,GGAGACCAUACUAUACAACCUACUCCUCA,0.0178 ± 0.0057
19,GGAGACCAUACAAUACAACCUAGUACCUCA,0.0587 ± 0.011
20,GGAGACCUAUCUAUAAAACCUACUACCUCA,0.0877 ± 0.013
21,GGAGACCUUACAAUACAAGCUACUACCUCA,0.191 ± 0.011
22,GGAGACCUAUGUAAACAAGCUACUACCUCA,0.0459 ± 0.0073

row,Sequence,pre-steady-state target cleavage rate
1,GGAGACCUAUCUUUACAACCUACUACCUGA,0.0554 ± 0.012
2,GGAGUGGUACUAUACAACCUACUACCUCA,0.148 ± 0.0098
3,GGAGACCUUUCUAAACAACCUACUACCUCA,0.0629 ± 0.012
4,GGAGUGCAUACUAAACAACCUACUACCUCA,0.147 ± 0.011
5,GGAGACCUAUGUAUACAACGUACAACCUCA,0.00935 ± 0.0021
6,GGAGUGCAUACUAUACAACCUACUACGUCA,0.0632 ± 0.0079
7,GGAGACCUAUGAUAACAAGCUACUUCCUCA,0.00574 ± 0.0027
8,GGAGACCAUACUAUUGAACCUACUACCUCA,0.153 ± 0.013
9,GGAGUGGAUACUAUAACAACCUACUACCUCA,0.171 ± 0.0095
10,GGAGACCAUACUAUACAUGCUACUACCUCA,0.0704 ± 0.01
11,GGAGACCUAACUAUAAAACCUACUACCUCA,0.0772 ± 0.013
12,GGAGACCUAUGAUAACAAGCUACUACCACA,0.0117 ± 0.0047
13,GGAGACCUAUGAUAUCAACCUACUUACCUCA,0.00342 ± 0.0024
14,GGAGACCUAUGUAAACAACCUUCUACCUCA,0.00363 ± 0.0033
15,GGAGACCUAUGAUAACAACCUACAUGGAGA [g8:g16:cont:t1A],< 0.0001
16,GGAGACCUUACUAUACUACCAACUACCUCA,0.00617 ± 0.0026
17,GGAGACCUAUGAUUUCAACCUACAACCUCA,0.00341 ± 0.0021
18,GGAGACCUAACUAUACAACCUACUACCAUCA,0.261 ± 0.038
19,GGAGACCUAUGAAUACAACCUACUACCUUCA,0.00676 ± 0.0021
20,GGAGACCUAUGAUAUGUUCCUACUAGGUCA,< 0.0001
21,GGAGAGGAUAGAAUACAACCUACUACCUCA,0.096 ± 0.01
22,GGAGACCUAUCUAUACAACGUACUACCUCA,0.0127 ± 0.0028

# — the supplement of paper PMC10338343
